From PubChem BioAssay
Values without a mark were called inactive. Activity calls are given as the source filed them. Rule as the data show it, unless noted: active = inhibition above about 30%; inactive = the rest.

Key:
[1] = molecular target: Nuclear receptor coactivator 3 (Homo sapiens) (UniProt Q9Y6Q9); test: SRC3 coactivator transcriptional activity inhibitors, confirmation, cell-based, luminescence, quadruplicate (AID 588792;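 active = mean inhibition over 43.08%, the solvent-only control mean plus 3 SD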;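 also: 0% = DMSO treated cells and 100% = gossypol at 36 µM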); conditions: HEK293 GAL4-SRC3 luciferase reporter, at 3.6 µM, stronger effect = higher value
[2] = test system: transactivating tegument protein VP16 (Human herpesvirus 1), Gal4-VP16 luciferase reporter; test: VP16 transactivation inhibitors, counter-screen for SRC3 inhibitor project, cell-based, luminescence, high throughput (AID 588794); conditions: mammalian cells, VP16-driven luciferase reporter luminescence; at 3.6 µM; stronger effect = higher value
[3] = molecular target: Nuclear receptor coactivator 1 (Homo sapiens) (UniProt Q15788); test: SRC1 coactivator transcriptional activity inhibitors, confirmation, cell-based, luminescence, quadruplicate (AID 588820;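 active = mean inhibition above 46.68%, the untreated control wells mean plus 3 SD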;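 also: 0% = DMSO wells and 100% = gossypol 36 µM treated wells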); conditions: HEK293 GAL4-SRC1 luciferase reporter, at 3.6 µM, stronger effect = higher value
[4] = VP16 transactivation inhibitors, counter-screen for SRC1 inhibitor project, cell-based, luminescence, high throughput (AID 588824; in the data active = inhibition above about 25%); conditions: cell-based VP16 transactivation luciferase luminescence; at 3.6 µM; stronger effect = higher value

Sequence of Nuclear receptor coactivator 3 (Homo sapiens) (Q9Y6Q9 whole entry, looked up, the tested form may be a part): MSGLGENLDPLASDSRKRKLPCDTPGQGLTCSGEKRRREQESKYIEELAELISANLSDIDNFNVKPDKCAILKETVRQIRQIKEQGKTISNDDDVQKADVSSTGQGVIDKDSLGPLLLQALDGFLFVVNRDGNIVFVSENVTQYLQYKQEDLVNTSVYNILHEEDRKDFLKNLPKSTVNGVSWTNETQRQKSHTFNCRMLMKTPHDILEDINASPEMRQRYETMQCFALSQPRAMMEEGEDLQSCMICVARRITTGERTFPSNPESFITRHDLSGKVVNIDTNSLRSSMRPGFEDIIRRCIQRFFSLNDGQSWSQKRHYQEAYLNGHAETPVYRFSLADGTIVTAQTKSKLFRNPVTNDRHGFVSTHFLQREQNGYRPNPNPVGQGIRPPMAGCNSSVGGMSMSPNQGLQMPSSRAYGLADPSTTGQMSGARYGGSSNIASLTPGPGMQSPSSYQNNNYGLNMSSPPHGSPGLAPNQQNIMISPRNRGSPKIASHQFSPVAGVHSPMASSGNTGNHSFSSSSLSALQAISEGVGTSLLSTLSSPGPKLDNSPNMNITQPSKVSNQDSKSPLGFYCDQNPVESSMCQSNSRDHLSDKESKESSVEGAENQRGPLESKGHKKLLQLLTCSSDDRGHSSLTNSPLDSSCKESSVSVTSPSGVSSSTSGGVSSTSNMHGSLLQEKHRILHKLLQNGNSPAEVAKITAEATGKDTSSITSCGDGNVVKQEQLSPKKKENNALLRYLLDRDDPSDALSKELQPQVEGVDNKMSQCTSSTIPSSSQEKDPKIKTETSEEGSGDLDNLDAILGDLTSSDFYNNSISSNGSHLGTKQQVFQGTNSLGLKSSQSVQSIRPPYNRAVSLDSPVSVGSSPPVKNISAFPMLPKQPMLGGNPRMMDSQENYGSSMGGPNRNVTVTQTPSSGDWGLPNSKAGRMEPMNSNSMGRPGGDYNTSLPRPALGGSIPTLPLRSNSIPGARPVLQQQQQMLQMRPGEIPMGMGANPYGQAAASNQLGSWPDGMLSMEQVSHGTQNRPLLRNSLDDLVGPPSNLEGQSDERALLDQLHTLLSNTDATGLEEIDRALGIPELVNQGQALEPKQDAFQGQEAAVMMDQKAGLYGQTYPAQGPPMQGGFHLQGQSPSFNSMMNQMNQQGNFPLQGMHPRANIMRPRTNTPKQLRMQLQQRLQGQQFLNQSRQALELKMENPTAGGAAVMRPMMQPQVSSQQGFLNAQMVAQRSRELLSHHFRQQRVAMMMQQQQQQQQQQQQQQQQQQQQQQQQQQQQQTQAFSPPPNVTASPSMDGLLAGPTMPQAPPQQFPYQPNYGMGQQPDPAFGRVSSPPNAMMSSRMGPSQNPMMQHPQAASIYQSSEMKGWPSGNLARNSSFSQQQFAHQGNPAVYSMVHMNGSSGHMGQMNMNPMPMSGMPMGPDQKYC
Sequence of Nuclear receptor coactivator 1 (Homo sapiens) (Q15788 whole entry, looked up, the tested form may be a part): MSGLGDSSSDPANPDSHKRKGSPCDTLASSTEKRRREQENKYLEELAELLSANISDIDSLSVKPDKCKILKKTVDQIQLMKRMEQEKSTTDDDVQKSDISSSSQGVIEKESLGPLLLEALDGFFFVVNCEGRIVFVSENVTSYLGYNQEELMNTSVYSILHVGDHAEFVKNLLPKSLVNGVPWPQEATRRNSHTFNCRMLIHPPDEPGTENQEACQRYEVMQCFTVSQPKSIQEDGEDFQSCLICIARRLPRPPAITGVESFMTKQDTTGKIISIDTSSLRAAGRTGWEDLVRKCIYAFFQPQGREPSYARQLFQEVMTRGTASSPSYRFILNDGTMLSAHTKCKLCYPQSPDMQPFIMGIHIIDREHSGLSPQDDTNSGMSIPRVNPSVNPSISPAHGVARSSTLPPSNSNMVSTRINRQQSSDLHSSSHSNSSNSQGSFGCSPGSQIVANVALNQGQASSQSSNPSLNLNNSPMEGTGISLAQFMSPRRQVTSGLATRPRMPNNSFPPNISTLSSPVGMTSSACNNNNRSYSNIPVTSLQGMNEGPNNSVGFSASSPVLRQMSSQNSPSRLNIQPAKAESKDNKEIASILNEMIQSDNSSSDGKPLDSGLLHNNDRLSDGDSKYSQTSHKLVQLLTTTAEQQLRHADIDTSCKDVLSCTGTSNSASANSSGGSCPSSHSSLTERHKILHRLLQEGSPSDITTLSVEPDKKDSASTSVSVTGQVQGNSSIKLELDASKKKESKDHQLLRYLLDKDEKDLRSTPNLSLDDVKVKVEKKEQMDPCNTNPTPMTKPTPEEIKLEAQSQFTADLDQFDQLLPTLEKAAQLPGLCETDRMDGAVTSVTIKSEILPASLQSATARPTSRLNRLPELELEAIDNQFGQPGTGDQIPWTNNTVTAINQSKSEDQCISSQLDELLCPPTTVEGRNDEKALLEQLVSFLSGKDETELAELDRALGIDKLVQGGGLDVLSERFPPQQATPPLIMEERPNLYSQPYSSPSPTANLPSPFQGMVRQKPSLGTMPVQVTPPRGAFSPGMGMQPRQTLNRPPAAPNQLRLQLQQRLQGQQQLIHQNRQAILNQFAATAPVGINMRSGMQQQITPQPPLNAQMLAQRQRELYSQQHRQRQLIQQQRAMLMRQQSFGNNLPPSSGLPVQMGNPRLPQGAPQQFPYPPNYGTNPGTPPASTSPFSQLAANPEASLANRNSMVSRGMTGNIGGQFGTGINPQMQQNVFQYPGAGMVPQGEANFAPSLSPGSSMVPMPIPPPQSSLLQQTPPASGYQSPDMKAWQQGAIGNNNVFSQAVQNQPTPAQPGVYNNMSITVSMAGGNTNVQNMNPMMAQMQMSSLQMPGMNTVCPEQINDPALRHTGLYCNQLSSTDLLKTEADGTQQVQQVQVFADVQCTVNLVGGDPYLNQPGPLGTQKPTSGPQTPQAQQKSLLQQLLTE

CC1CCc2c(sc(NC(=O)c3cccs3)c2C(=O)O)C1 (stereo not drawn)
inhibition [1]: 33.8% | inhibition [2]: 60.6% (active) | inhibition [3]: 11.8% | inhibition [4]: 54.1% (active)

COc1ccc(Cl)cc1Nc1nc(-c2sc(NC(=O)C(C)(C)C)nc2C)cs1
inhibition [1]: 15.2% | inhibition [2]: 35.9% (active) | inhibition [3]: 14.5% | inhibition [4]: 39.8% (active)

Cc1ccccc1-c1cc(C(=O)Nc2sc(C(=O)OC(C)C)c(C)c2C#N)c2ccccc2n1
inhibition [1]: 31.8% | inhibition [2]: 50.9% (active) | inhibition [3]: 37.2% | inhibition [4]: 40.9% (active)

CCCC(=O)NC(c1ccccc1OC)c1ccc2cccnc2c1O (stereo not drawn)
inhibition [1]: 61.1% (active) | inhibition [2]: 37.8% (active) | inhibition [3]: 52.2% (active) | inhibition [4]: 41.9% (active)

COc1ccc(C)cc1NC(=O)CN1C(=O)CSc2ccc(S(=O)(=O)N3CCCC3)cc21
inhibition [1]: 4.25% | inhibition [2]: 3.04%

CCCCOC(=O)c1[nH]c2c(c1C)C(=O)CC(c1cc(OC)c(OC)c(OC)c1)C2 (stereo not drawn)
inhibition [1]: 8.2% | inhibition [2]: 28% | inhibition [3]: -1.5% | inhibition [4]: 32.1% (active)

COC(=O)c1cc(N/C(N)=N/c2nc(C)cc(C)n2)cc(C(=O)OC)c1
inhibition [1]: 27.3% | inhibition [2]: 55.4% (active) | inhibition [3]: 48.2% (active) | inhibition [4]: 52% (active)

Cc1ccc(C(=O)Nc2nc(-c3ccccn3)cs2)cc1S(=O)(=O)N1CCOCC1
inhibition [1]: 17% | inhibition [2]: 29% | inhibition [3]: 13.8% | inhibition [4]: 35.8% (active)

CCCCCCCCCn1c2c(c(=N)c3c1CCC3)CCC2
inhibition [1]: 89.7% (active) | inhibition [2]: 85.2% (active) | inhibition [3]: 71.4% (active) | inhibition [4]: 84.8% (active)

O=[N+]([O-])c1cccc(C=NNc2ccc3ccccc3n2)c1O
inhibition [1]: -4.77% | inhibition [2]: -23.2% | inhibition [3]: -90.4% | inhibition [4]: -49.2%

N=c1c2c(-c3ccccc3)c(-c3ccccc3)n(Cc3ccccc3)c2ncn1CCCn1ccnc1
inhibition [1]: 26.8% | inhibition [2]: 62.5% (active) | inhibition [3]: 57.4% (active) | inhibition [4]: 62.8% (active)

Cc1sc(NC(=O)Cc2ccc3c(c2)OCO3)nc1-c1ccc2c(c1)CCN2C(=O)c1ccc(F)cc1
inhibition [1]: 13.6% | inhibition [2]: 30.3% (active) | inhibition [3]: 17.3% | inhibition [4]: 25.9% (active)

CC(C)CCNC(=O)C(c1ccncc1)N(Cc1cccs1)C(=O)Cn1nnc(-c2ccc(F)cc2)n1 (stereo not drawn)
inhibition [1]: 66.2% (active) | inhibition [2]: 54.1% (active) | inhibition [3]: 46.3% | inhibition [4]: 52.2% (active)

Cn1c(C(=O)O)c(CC(=O)Nc2ccc3c(c2)OCCO3)c2ccccc21
inhibition [1]: 19.4% | inhibition [2]: 3.77% | inhibition [3]: -17.2% | inhibition [4]: -7.4%

O=C(N/N=C/c1c(O)ccc2ccccc12)c1cccc(C(F)(F)F)c1
inhibition [1]: 82.3% (active) | inhibition [2]: 78.6% (active) | inhibition [3]: 60.8% (active) | inhibition [4]: 77.4% (active)

CC(C)n1cnc2c(NCc3ccccc3)cc(N[C@H](C)CO)cc21
inhibition [1]: 16.4% | inhibition [2]: 87.3% (active) | inhibition [3]: 35.6% | inhibition [4]: 8.74%

Cc1ccc(NC(=O)c2cc3ccccc3oc2=O)cc1S(=O)(=O)N(C)C
inhibition [1]: 82.9% (active) | inhibition [2]: 78.5% (active) | inhibition [3]: 67% (active) | inhibition [4]: 63.7% (active)

COc1ccc2cc3c(N)nn(C(=O)c4ccc(Cl)c([N+](=O)[O-])c4)c3nc2c1
inhibition [1]: 70.2% (active) | inhibition [2]: 39.4% (active) | inhibition [3]: 56.7% (active) | inhibition [4]: 36.5% (active)

O=C(N/N=C/c1cc(Cl)cc(Cl)c1O)c1ccncc1
inhibition [1]: 26.5% | inhibition [2]: 40.9% (active) | inhibition [3]: 30.7% | inhibition [4]: 33.7% (active)

O=C(N/N=C/c1ccccc1O)c1cccc(C(F)(F)F)c1
inhibition [1]: 57.9% (active) | inhibition [2]: 43.2% (active) | inhibition [3]: 65.9% (active) | inhibition [4]: 48.8% (active)

Cc1ccc(CNc2ncnc3ccc(-c4ccoc4C)cc23)o1
inhibition [1]: 58.8% (active) | inhibition [2]: 52% (active) | inhibition [3]: 62% (active) | inhibition [4]: 50.9% (active)

CC(C)c1nc(NCCO)c(C#N)c2c1CCCC2
inhibition [1]: 40% | inhibition [2]: 30% (active) | inhibition [3]: 22.1% | inhibition [4]: 35.1% (active)

CC1(C)CCSC(/C=C/c2ccccc2)=N1
inhibition [1]: 62.4% (active) | inhibition [2]: 45.5% (active) | inhibition [3]: 46.1% | inhibition [4]: 39.8% (active)

CC(=O)NC(C)c1cc(Cl)c2cccnc2c1O (stereo not drawn)
inhibition [1]: 20.2% | inhibition [2]: 2.75% | inhibition [3]: 10.6% | inhibition [4]: 2.16%

c1cnc2ccc(-n3ccnc3)cc2c1
inhibition [1]: 24.2% | inhibition [2]: 23.8% | inhibition [3]: 19.9% | inhibition [4]: 22.4%
